Each molecule was assayed against Chromo domain-containing protein 1 (Saccharomyces cerevisiae (strain ATCC 204508 / S288c) (Baker's yeast)) (UniProt P32657) (assay: ScCHD-1 Enzyme Inhibition Assay). Conditions: 30 µM.
Format: functional
Parameters: scale not given: in the data most compounds retested in dose-response had high values

Sequence of Chromo domain-containing protein 1 (Saccharomyces cerevisiae (strain ATCC 204508 / S288c) (Baker's yeast)) (P32657 whole entry, the tested form may be a part): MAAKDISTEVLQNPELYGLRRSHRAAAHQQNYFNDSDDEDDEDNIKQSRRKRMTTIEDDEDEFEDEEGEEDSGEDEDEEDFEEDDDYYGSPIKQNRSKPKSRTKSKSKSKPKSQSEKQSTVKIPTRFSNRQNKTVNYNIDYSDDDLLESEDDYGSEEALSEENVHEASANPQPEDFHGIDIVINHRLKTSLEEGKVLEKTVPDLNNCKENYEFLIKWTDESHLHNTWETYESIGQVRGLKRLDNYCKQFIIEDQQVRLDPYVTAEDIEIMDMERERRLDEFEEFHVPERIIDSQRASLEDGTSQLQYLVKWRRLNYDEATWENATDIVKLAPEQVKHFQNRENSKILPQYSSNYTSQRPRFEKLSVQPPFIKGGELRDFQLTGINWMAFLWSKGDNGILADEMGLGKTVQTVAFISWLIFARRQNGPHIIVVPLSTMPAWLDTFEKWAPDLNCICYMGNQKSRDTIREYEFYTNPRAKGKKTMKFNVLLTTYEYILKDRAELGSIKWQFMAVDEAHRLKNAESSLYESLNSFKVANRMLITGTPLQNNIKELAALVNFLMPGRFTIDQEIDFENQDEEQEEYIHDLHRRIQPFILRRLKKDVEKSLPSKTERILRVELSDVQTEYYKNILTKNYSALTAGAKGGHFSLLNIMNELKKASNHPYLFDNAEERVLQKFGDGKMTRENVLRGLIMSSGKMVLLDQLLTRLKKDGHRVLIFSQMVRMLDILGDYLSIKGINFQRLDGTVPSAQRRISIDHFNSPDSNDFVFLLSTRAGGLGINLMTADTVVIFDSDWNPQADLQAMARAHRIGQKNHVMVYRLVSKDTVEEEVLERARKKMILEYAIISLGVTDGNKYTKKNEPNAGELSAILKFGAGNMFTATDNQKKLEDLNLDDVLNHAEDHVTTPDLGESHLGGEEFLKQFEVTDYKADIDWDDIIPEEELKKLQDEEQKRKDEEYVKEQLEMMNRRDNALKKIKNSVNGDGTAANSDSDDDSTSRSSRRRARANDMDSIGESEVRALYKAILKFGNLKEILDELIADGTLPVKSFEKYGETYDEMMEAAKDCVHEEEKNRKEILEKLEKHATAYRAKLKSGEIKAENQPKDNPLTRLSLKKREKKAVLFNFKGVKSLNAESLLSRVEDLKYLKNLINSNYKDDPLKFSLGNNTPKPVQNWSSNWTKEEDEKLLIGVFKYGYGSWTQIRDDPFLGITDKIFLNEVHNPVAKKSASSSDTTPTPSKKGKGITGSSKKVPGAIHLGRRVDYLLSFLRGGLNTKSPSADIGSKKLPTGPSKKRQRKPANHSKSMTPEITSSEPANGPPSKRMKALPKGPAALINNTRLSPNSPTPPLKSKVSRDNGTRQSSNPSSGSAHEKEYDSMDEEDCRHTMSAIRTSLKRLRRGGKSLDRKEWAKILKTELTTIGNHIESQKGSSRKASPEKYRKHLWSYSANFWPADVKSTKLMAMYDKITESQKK

**Q.** Which Percent Effect does the source give for `CCS(=O)(=O)N1C[C@H]2CCC[C@@]2(COc2ccccn2)C1` here?
**A.** -1.39%

**Q.** How did the Percent Effect turn out when `Cc1ccc(CNCCOc2ccc(S(C)(=O)=O)cc2)cc1` was run?
**A.** 3.43%

**Q.** For `Cn1nnc2cc(C(=O)N3CCCC3Cc3ccccc3)ccc21` (centres undefined), which Percent Effect is on record?
**A.** -4.61%

**Q.** `Cn1cnnc1C1CCCN(C(=O)NCCOc2ccccc2)C1` (centres undefined) was tested. Which Percent Effect did it give?
**A.** -12%

**Q.** With `Cc1ccc(-c2cccc(-c3ccn(CCN4CCCC4)n3)c2)nn1` as the molecule, how does the Percent Effect read?
**A.** 0.00646%

**Q.** With `c1coc(-c2nnc(CN3CCCC(CN4CCCCCC4)C3)o2)c1` (centres undefined) as the molecule, how does the Percent Effect read?
**A.** -3.8%

**Q.** How did the Percent Effect turn out when `OC(CN1CCN(Cc2ccc(F)cc2)CC1)C1CC1` (centres undefined) was run?
**A.** -4.22%

**Q.** Which Percent Effect does the source give for `CCCNC(=O)c1ccc(NC(=O)c2cccc(OCC)c2)cc1` here?
**A.** 2.44%

**Q.** `Cc1cc(CN2CCOC(CN(C)c3cccnn3)C2)no1` (centres undefined) was tested. Which Percent Effect did it give?
**A.** -18.6%

**Q.** Which Percent Effect does the source give for `Cc1noc(C)c1CN1CCN(C(=O)Cn2cncn2)CC1` here?
**A.** -4.36%

**Q.** For `CC(C)(C)C(=O)N1CCC(c2nc(O)cc(-c3ccccn3)n2)CC1`, which Percent Effect is on record?
**A.** -8.6%

**Q.** How did the Percent Effect turn out when `COc1cc(CNCc2ccc(C(C)O)cc2)cc2c1OCO2` (centres undefined) was run?
**A.** -9.5%

**Q.** How did the Percent Effect turn out when `c1cnc(-c2nc(CNCCn3cccn3)cs2)nc1` was run?
**A.** -6.78%

**Q.** For `O=C(NCCNc1ccccn1)N1CCSCC1`, which Percent Effect is on record?
**A.** -1.12%

**Q.** How did the Percent Effect turn out when `O=C(CS(=O)(=O)c1ccccc1Cl)NC1CCCCNC1=O` (centres undefined) was run?
**A.** -2.31%

**Q.** `N#CC1(C(=O)NCCCNc2ccc(C(F)(F)F)cn2)CCCC1` was tested. Which Percent Effect did it give?
**A.** -0.995%

**Q.** For `O=C1CCc2cc(-c3csc(CCN4CCCC4=O)n3)ccc2N1`, which Percent Effect is on record?
**A.** -7.82%

**Q.** `CCn1c(C(=O)N2CCN(C(=O)COC)CC2)cc2ccccc21` was tested. Which Percent Effect did it give?
**A.** -12.3%

**Q.** For `CC(O)CC(C)(C)CNC(=O)NCc1cccc(-n2ccnc2)c1` (centres undefined), which Percent Effect is on record?
**A.** 4.12%

**Q.** Which Percent Effect does the source give for `CCS(=O)(=O)NCCNC(=O)c1cc(Cl)c2c(c1)OCCCO2` here?
**A.** -5.31%

**Q.** `COc1c(CNCc2ccnc(N3CCCC3)c2)c(C)nn1C` was tested. Which Percent Effect did it give?
**A.** -7.79%

**Q.** With `C[C@H]1C[C@@H]2CCN(C(=O)c3ccncn3)C[C@H]2O1` as the molecule, how does the Percent Effect read?
**A.** -3.12%

**Q.** For `CCNC(=O)NC(=O)CSC(C)c1ccccc1F` (centres undefined), which Percent Effect is on record?
**A.** -6.89%

**Q.** `CN(Cc1ccsc1)C(=O)Nc1ccc(S(C)(=O)=O)nc1` was tested. Which Percent Effect did it give?
**A.** -6.57%

**Q.** `Cc1cc(F)ccc1OC1(C(=O)O)CCN(Cc2ccncc2)CC1` was tested. Which Percent Effect did it give?
**A.** -4.33%

**Q.** `COc1cc(NC(=O)Cn2ccc3sc(C)cc3c2=O)cc(OC)c1` was tested. Which Percent Effect did it give?
**A.** -0.379%

**Q.** Which Percent Effect does the source give for `O=C(CCCc1nnc(-c2ccccc2)o1)N1CCN(CCO)CC1` here?
**A.** -6.47%

**Q.** Which Percent Effect does the source give for `CNc1cc2c(nn1)CCN(C(=O)c1ccoc1)C2` here?
**A.** -15%

**Q.** How did the Percent Effect turn out when `O=C1NC2(CCN(C(=O)c3ccccc3)CC2)CC1c1cccnc1` (centres undefined) was run?
**A.** -2.24%

**Q.** For `CNC(=O)[C@H]1C[C@@H]2CN(S(=O)(=O)c3ccccc3)C[C@@H]2N1C(C)=O`, which Percent Effect is on record?
**A.** 1.18%

**Q.** How did the Percent Effect turn out when `CC(=O)NCC(=O)N1Cc2nccn2CC(Cn2cccn2)C1` (centres undefined) was run?
**A.** -0.528%

**Q.** For `CCc1cnc2c(c1NCc1ccncc1)c(=O)n(C)c(=O)n2C`, which Percent Effect is on record?
**A.** -4.37%

**Q.** With `CCn1cnnc1C1CCN(C(=O)COCCc2ccccc2)CC1` as the molecule, how does the Percent Effect read?
**A.** -12.8%

**Q.** With `Cc1nc(C2CCCN(C(=O)CCCn3ccnc3C)C2)no1` (centres undefined) as the molecule, how does the Percent Effect read?
**A.** 5.19%

**Q.** With `O=C(c1cscn1)N1C[C@H]2CCCC(OCc3cccnc3)[C@H]2C1` (some centres undefined) as the molecule, how does the Percent Effect read?
**A.** -5%

**Q.** How did the Percent Effect turn out when `CSc1cccc(CNC(=O)C2CC(=O)N(CCN(C)C)C2)c1` (centres undefined) was run?
**A.** -3.47%

**Q.** How did the Percent Effect turn out when `COc1ccc(-c2noc(CN3CCOCC3C)n2)cc1OC` (centres undefined) was run?
**A.** -11%

**Q.** How did the Percent Effect turn out when `OCC1CCCN1c1cc(NCCNc2ccccn2)ncn1` (centres undefined) was run?
**A.** -7.12%

**Q.** `O=C(Nc1cc(F)ccc1OCC1CCCO1)c1ccccn1` (centres undefined) was tested. Which Percent Effect did it give?
**A.** -15.1%

Source: ChEMBL document CHEMBL3988442, “University of Dundee, Small-Polar-MMV Screening Library” (2021)
